From article PMC5540273 (PLoS ONE, 2017)
Read-outs that look alike come from different tables or passages of the source.

Legend:
FGFR1 = details: concentration: 1 μM, replicates: in singlicate; n = 1
FGFR2 = details: concentration: 1 μM, replicates: in singlicate; n = 1
FGFR3 = details: concentration: 1 μM, replicates: in singlicate; n = 1
FGFR4 = details: concentration: 1 μM, replicates: in singlicate; n = 1
FGR = details: concentration: 1 μM, replicates: in singlicate; n = 1
FLT1 = details: concentration: 1 μM, replicates: in singlicate; n = 1
FLT3-autoinhibited = details: concentration: 1 μM, replicates: in singlicate; n = 1
FLT3 = details: concentration: 1 μM, replicates: in singlicate; n = 1
FLT4 = details: concentration: 1 μM, replicates: in singlicate; n = 1
FRK = details: concentration: 1 μM, replicates: in singlicate; n = 1
FYN = details: concentration: 1 μM, replicates: in singlicate; n = 1
GAK = details: concentration: 1 μM, replicates: in singlicate; n = 1
GCN2(Kin.Dom.2,S808G) = tested on: T1, GCN2(Kin.Dom.2,S808G); details: concentration: 1 μM, replicates: in singlicate; n = 1
T1 construct: gene EIF2AK4

GRK1 = details: concentration: 1 μM, replicates: in singlicate; n = 1
GRK2 = tested on: T2, GRK2; details: concentration: 1 μM, replicates: in singlicate; n = 1
T2 construct: gene ADRBK1

GRK3 = tested on: T3, GRK3; details: concentration: 1 μM, replicates: in singlicate; n = 1
T3 construct: gene ADRBK2

GRK4 = details: concentration: 1 μM, replicates: in singlicate; n = 1
GRK7 = details: concentration: 1 μM, replicates: in singlicate; n = 1
GSK3A = details: concentration: 1 μM, replicates: in singlicate; n = 1
GSK3B = details: n = 1
[1] = concentration: 1 μM, replicates: in singlicate
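Further: KINOMEscan kinase panel screen.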

## COc1cccc(C2=C(Nc3ccc(Cl)c(C(=O)O)c3)C(=O)NC2=O)c1 [SB-390769]
FGFR1
  %Inh: 8%
FGFR2
  %Inh: 0%
FGFR3
  %Inh: 15%
FGFR4
  %Inh: 25%
FGR
  %Inh: 24%
FLT1
  %Inh: 25%
FLT3-autoinhibited
  %Inh: 0%
FLT3
  %Inh: 0%
FLT4
  %Inh: 47%
FRK
  %Inh: 32%
FYN
  %Inh: 17%
GAK
  %Inh: 8%
GCN2(Kin.Dom.2,S808G)
  %Inh: 100%
GRK1
  %Inh: 100%
GRK2
  %Inh: 0%
GRK3
  %Inh: 59%
GRK4
  %Inh: 14%
GRK7
  %Inh: 0%
GSK3A
  %Inh: 56%
GSK3B; 1 µM
  %Inh: 34%

## CN1CCN(CCCNc2nccc(-c3c(-c4ccc(F)cc4)nn4cc(C(F)(F)F)ccc34)n2)CC1 [GW621581]
FGFR1
  %Inh: 25%
FGFR2
  %Inh: 0%
FGFR3
  %Inh: 0%
FGFR4
  %Inh: 0%
FGR
  %Inh: 6%
FLT1
  %Inh: 33%
FLT3-autoinhibited
  %Inh: 0%
FLT3
  %Inh: 0%
FLT4
  %Inh: 16%
FRK
  %Inh: 5%
FYN
  %Inh: 0%
GAK
  %Inh: 78%
GCN2(Kin.Dom.2,S808G)
  %Inh: 4%
GRK1
  %Inh: 0%
GRK2
  %Inh: 4%
GRK3
  %Inh: 0%
GRK4
  %Inh: 8%
GRK7
  %Inh: 0%
GSK3A
  %Inh: 25%
GSK3B; [1]
  %Inh: 3%

## c1ccc(-c2n[nH]cc2Nc2ccnc3ccccc23)nc1 [GW694077]
FGFR1
  %Inh: 0%
FGFR2
  %Inh: 0%
FGFR3
  %Inh: 0%
FGFR4
  %Inh: 0%
FGR
  %Inh: 10%
FLT1
  %Inh: 26%
FLT3-autoinhibited
  %Inh: 8%
FLT3
  %Inh: 12%
FLT4
  %Inh: 11%
FRK
  %Inh: 0%
FYN
  %Inh: 36%
GAK
  %Inh: 100%
GCN2(Kin.Dom.2,S808G)
  %Inh: 0%
GRK1
  %Inh: 7%
GRK2
  %Inh: 0%
GRK3
  %Inh: 33%
GRK4
  %Inh: 81%
GRK7
  %Inh: 0%
GSK3A
  %Inh: 0%
GSK3B; [1]
  %Inh: 7%

## CN1CCN(Cc2cccc(-c3ccc4c(Nc5ccc(Oc6ccccc6)cc5)ccnc4c3)c2)CC1 [GW578342]
FGFR1
  %Inh: 22%
FGFR2
  %Inh: 0%
FGFR3
  %Inh: 17%
FGFR4
  %Inh: 0%
FGR
  %Inh: 92.4%
FLT1
  %Inh: 45%
FLT3-autoinhibited
  %Inh: 36%
FLT3
  %Inh: 93.2%
FLT4
  %Inh: 43%
FRK
  %Inh: 19%
FYN
  %Inh: 83%
GAK
  %Inh: 3%
GCN2(Kin.Dom.2,S808G)
  %Inh: 0%
GRK1
  %Inh: 1%
GRK2
  %Inh: 2%
GRK3
  %Inh: 37%
GRK4
  %Inh: 0%
GRK7
  %Inh: 0%
GSK3A
  %Inh: 16%
GSK3B; [1]
  %Inh: 0%

## Cl.c1ccc(-c2ccc3c(Nc4ccc5[nH]ncc5c4)ccnc3c2)nc1 [GW440137]
FGFR1
  %Inh: 14%
FGFR2
  %Inh: 0%
FGFR3
  %Inh: 11%
FGFR4
  %Inh: 0%
FGR
  %Inh: 30%
FLT1
  %Inh: 62%
FLT3-autoinhibited
  %Inh: 2%
FLT3
  %Inh: 0%
FLT4
  %Inh: 39%
FRK
  %Inh: 0%
FYN
  %Inh: 50%
GAK
  %Inh: 68%
GCN2(Kin.Dom.2,S808G)
  %Inh: 0%
GRK1
  %Inh: 0%
GRK2
  %Inh: 0%
GRK3
  %Inh: 22%
GRK4
  %Inh: 0%
GRK7
  %Inh: 0%
GSK3A
  %Inh: 16%
GSK3B; [1]
  %Inh: 17%

## CCc1ccc(-c2ccc3c(c2)-c2c(cnn2C)S(=O)(=O)N3C)cc1
FGFR1
  %Inh: 3%
FGFR2
  %Inh: 0%
FGFR3
  %Inh: 0%
FGFR4
  %Inh: 0%
FGR
  %Inh: 0%
FLT1
  %Inh: 0%
FLT3-autoinhibited
  %Inh: 9%
FLT3
  %Inh: 0%
FLT4
  %Inh: 0%
FRK
  %Inh: 0%
FYN
  %Inh: 3%
GAK
  %Inh: 8%
GCN2(Kin.Dom.2,S808G)
  %Inh: 16%
GRK1
  %Inh: 11%
GRK2
  %Inh: 0%
GRK3
  %Inh: 0%
GRK4
  %Inh: 16%
GRK7
  %Inh: 0%
GSK3A
  %Inh: 0%
GSK3B; [1]
  %Inh: 13%

## Oc1cc(Nc2ccnc3cc(I)ccc23)ccc1F [GW552771]
FGFR1
  %Inh: 23%
FGFR2
  %Inh: 0%
FGFR3
  %Inh: 13%
FGFR4
  %Inh: 0%
FGR
  %Inh: 84%
FLT1
  %Inh: 44%
FLT3-autoinhibited
  %Inh: 0%
FLT3
  %Inh: 0%
FLT4
  %Inh: 45%
FRK
  %Inh: 72%
FYN
  %Inh: 62%
GAK
  %Inh: 85%
GCN2(Kin.Dom.2,S808G)
  %Inh: 8%
GRK1
  %Inh: 0%
GRK2
  %Inh: 0%
GRK3
  %Inh: 65%
GRK4
  %Inh: 10%
GRK7
  %Inh: 0%
GSK3A
  %Inh: 17%
GSK3B; [1]
  %Inh: 0%

## COc1cccc(C(=O)Nc2cccc(Oc3ccc4nc(NC(=O)C5CC5)cn4n3)c2)c1
FGFR1
  %Inh: 22%
FGFR2
  %Inh: 88%
FGFR3
  %Inh: 41%
FGFR4
  %Inh: 48%
FGR
  %Inh: 98%
FLT1
  %Inh: 99.9%
FLT3-autoinhibited
  %Inh: 24%
FLT3
  %Inh: 89%
FLT4
  %Inh: 100%
FRK
  %Inh: 94.9%
FYN
  %Inh: 84%
GAK
  %Inh: 33%
GCN2(Kin.Dom.2,S808G)
  %Inh: 22%
GRK1
  %Inh: 17%
GRK2
  %Inh: 0%
GRK3
  %Inh: 0%
GRK4
  %Inh: 0%
GRK7
  %Inh: 0%
GSK3A
  %Inh: 8%
GSK3B; [1]
  %Inh: 10%

## Nc1ncc(-c2ccc3nccc(-c4ccncc4)c3c2)cc1S(=O)(=O)N1CCOCC1 [GSK1627798]
FGFR1
  %Inh: 0%
FGFR2
  %Inh: 0%
FGFR3
  %Inh: 6%
FGFR4
  %Inh: 0%
FGR
  %Inh: 24%
FLT1
  %Inh: 22%
FLT3-autoinhibited
  %Inh: 0%
FLT3
  %Inh: 0%
FLT4
  %Inh: 0%
FRK
  %Inh: 8%
FYN
  %Inh: 14%
GAK
  %Inh: 6%
GCN2(Kin.Dom.2,S808G)
  %Inh: 3%
GRK1
  %Inh: 1%
GRK2
  %Inh: 0%
GRK3
  %Inh: 17%
GRK4
  %Inh: 1%
GRK7
  %Inh: 0%
GSK3A
  %Inh: 1%
GSK3B; [1]
  %Inh: 3%
